# Experimental data reported in ChEMBL document CHEMBL4888484, “Replenishing the malaria drug discovery pipeline: Screening and hit evaluation of the MMV Hit Generation Library 1 (HGL1) against asexual blood stage Plasmodium falciparum ,using a nano luciferase reporter read-out” (2022).
# The campaign covered roughly 4,800 compounds. About 410 (8.5%) showed an effect of 50% or more. The sample holds strong results, similar compounds and a random draw of the others, so the mix is not that of the screen.
# System: Plasmodium falciparum
# Assay: Confirmatory screen in NF54 pLDH assay, in single point, at 2uM, 72h
# Format: functional, Erythrocyte
# Details: timepoint 72 hour
row,SMILES,% Inhibition [%]
1,Fc1ccc(COc2ccc3ccccc3c2CNc2ccc(Br)cc2)cc1,10
2,CCOc1ccc(NC(=O)c2cn3nc(-c4ccc(OCC)cc4)cc3nc2C2CCN(C(=O)OC(C)(C)C)CC2)cc1,16
3,CNc1nc(N2C[C@H](C)[C@@](O)(C3CC3)C2)nc2c1CCC2,1
4,Cc1cc(CN(C)c2cc(C3CC3)nc(N(C)Cc3cc(C)on3)n2)no1,-11
5,Cc1cnc([C@H](C)NC(=O)c2conc2C(C)(C)N)s1,9
6,CCn1cc([C@H](CC(=O)N2CCN(Cc3ccc4c(c3)OCO4)CC2)c2cccc(OC)c2)c2ccccc21,2
7,COc1ccc(-c2cc3nn(CC(=O)NCCC(C)C)c(=O)n3c(C)n2)cc1,1
8,Cc1cccc2[nH]cc(CCNC(=O)N3CCC4CCC(C3)N4C)c12 (stereo unspecified),11
9,COc1ccc(CCNc2nc(-c3ccc(OC)cc3F)c3c(N)n(-c4ccc(Cl)cc4)nc3n2)cc1,40
10,CCc1cc(C(=O)N2CCCCC2)c2c(C)nn(-c3ccc(OC)cc3)c2n1,10
11,COc1cc(NC(=O)c2cc(-c3cccc4ccccc34)[nH]n2)cc(OC)c1OC,10
12,CCc1cc(=O)[nH]c(-n2nc(C3CC3)cc2NC(=O)C2CCCCC2)n1,87
13,COc1cccc([C@H]2CC(=O)Nc3c2cnn3C)c1,-11
14,CC[C@H]1CN2C=NC(N3CCN(C(=O)Nc4cc(F)cc(F)c4)CC3)=CC2=N1,46
15,CC(=Cc1cn(C(C)(C)C)nn1)c1nc(C)c(C#N)c(=O)[nH]1,10
16,O=C(CCCc1ccccc1)Nc1cc(C2CC2)nn1-c1nc(-c2ccccc2)cc(=O)[nH]1,36
17,CC[C@H](C)NC(=O)c1cn(-c2cccc(C)n2)cn1,13
18,c1ccc(C2=NN(c3ccc(-c4cc(-c5ccccc5)[n+](-c5ccccc5)c(-c5ccccc5)c4)cc3)[C@H](c3ccccc3)C2)cc1,97
19,COc1ccc2cc3n(c2c1)C[C@](C(=O)NC1CCCCCC1)(c1ccccc1)N(Cc1ccc(OC(C)C)cc1)C3=O,-23
20,CC[C@H]1CN2C=NC(N3CCN(C(=O)Cc4ccccc4)CC3)=CC2=N1,25
21,CC(C)(C)c1cc(N)c2ccccc2n1,-6
22,C[C@H]1Cc2cc(C(=O)NCc3nc(C(F)(F)F)n[nH]3)ccc2O1,10

row,SMILES,% Inhibition [%]
1,O=c1[nH]c2ccccc2c(NCc2ccccc2)c1N1CCN(c2ccccc2)CC1,1
2,COc1cccc(S(=O)(=O)N2CCC(OCCOCc3ccccc3)CC2)c1,10
3,Cc1cc2nnc(-c3nc4ccccc4[nH]3)c(N)n2n1,-2
4,Cc1cnccc1NCCNC1CCN(c2ccc3c(c2)CCC3)CC1,77
5,CCCS(=O)(=O)NC1CCC2(CC1)OCCO2,-18
6,CCC(CC)C(=O)c1c[nH]c(C(N)=O)c1,-17
7,CC(C1Cc2ccccc2O1)N(C)C(=O)c1n[nH]c2c1CCC2 (stereo unspecified),-6
8,COc1ccc(CN(Cc2ccncc2)CC2CCN(C3CCN(C)CC3)CC2)c(F)c1,93
9,Cc1noc(C2CCN(CC(=O)Nc3ccccc3C(=O)NCC(C)C)CC2)n1,1
10,O=C(Nc1ccsc1C(=O)NCc1cc(F)cc(F)c1)c1cnccn1,13
11,CCC(C(=O)Nc1cc(C)on1)(C(F)(F)F)C(F)(F)F,9
12,O=C(NCCOc1cccc(F)c1)c1cccnc1NC1CCCC1,1
13,O=C(N[C@@H](CN1CCCC1)c1ccccc1)N1CCC(c2ccn[nH]2)CC1,43
14,Clc1cc(CNCCc2ccccc2)ccc1OCc1ccccc1,3
15,O[C@H]1Cc2ccccc2[C@H]1Nc1nc(-c2ccccn2)nc2c1CCNC2,-7
16,CC(C)c1cc(=O)[nH]c(-n2nc(C3CC3)cc2NC(=O)c2ccc(F)cc2)n1,89
17,COc1ccc(OCc2nc3cc4c(cc3cc2C(=O)O)OCO4)cc1,5
18,Cc1cccc(NC(=O)CCC(=O)OCC(F)(F)F)c1C,-1
19,c1cn(C[C@@H]2CCCN2c2nc(C3CCCC3)ns2)nn1,-8
20,O=C(C[C@H]1CCOC1)Nc1cc2ccc(Br)cn2n1,11
21,O=C1CCCc2nc3[nH]n(-c4ccccc4)c(=O)c3cc21,13
22,Cc1cc(CN2C(=O)N[C@@]3(CCCCc4ccccc43)C2=O)no1,6

row,SMILES,% Inhibition [%]
1,OCCNCc1ccc(Cl)cc1Cl,6
2,Cc1nn(C)c(C)c1CCCN[C@@H](C)c1cccc(O)c1,4
3,O=C(Nc1[nH]c(=O)ncc1F)c1cc(F)c(F)cc1Br,86
4,COc1ccc2cccc(NC(=O)c3cc(-c4cc(OC)c(OC)c(OC)c4)n[nH]3)c2n1,51
5,COc1cc(-c2nc3ncnn3c(N)c2C#N)cc(OC)c1OC,-17
6,COc1ccc(C(=O)C[n+]2nc(CNc3ccc(Br)cc3)n3c2CCCCC3)cc1,82
7,c1coc(CNc2nc(Nc3cccc4ccccc34)nc3ccccc23)c1,50
8,COc1ccc([C@H](NC(=O)CCc2ccccc2)c2c(O)ccc3ccccc23)cc1,-6
9,Cc1ccc(S(=O)(=O)c2c(C)cc(-c3ccccc3)nc2N2CCOCC2)cc1,12
10,Cc1cc(Br)cc(N[C@H](c2cccnc2)c2ncc[nH]2)c1,6
11,Clc1cccc(CNCCCNc2ccncc2)c1Cl,95
12,Cc1ccc(NCc2ccc(OCc3cccc4ccccc34)c(Br)c2)cc1,11
13,CN(C)C(=O)NCC1(NC(=O)N(C)C)CCC1,5
14,Cc1ccc(-c2noc(CCC(=O)NC[C@H]3CCCO3)n2)c(=O)n1C(C)C,0
15,COc1ccc(-c2noc([C@H](C)NC(=O)N3CCNC(=O)C3)n2)cc1OC,6
16,O=C(CC1CCOCC1)NCc1ccccn1,-24
17,CNCCc1c(-c2ccccc2)[nH]n(-c2ccccc2)c1=O,69
18,C[C@@]12CO[C@@H](COc3ccccc3)O[C@@H]1CC[C@]1(C)C2CC[C@@H](O)[C@H]1CC(=O)N1CCC[C@H]1CO (stereo partly specified),6
19,CC(C)(C)c1ccc(C(=O)N[C@H]2CCCC[C@@H]2NC(=O)c2ccc(C(C)(C)C)cc2)cc1,2
20,O=C(NC1CCCC1)c1n[nH]c(=O)c2ccccc12,7
21,COC1(CNC(=O)C[C@H](O)c2ccccc2)CCC1,-2
22,O=C(CN1N=C(C(=O)Nc2ccccc2)CCC1=O)Nc1ccc(OC(F)(F)F)cc1,-8
